# Hits are enriched below; roughly 5.9% of the tested compounds scored in any of these assays.
# KB-3-1 cytotox: kills parental KB-3-1 adenocarcinoma cells | KB-3-1 viability, CellTiter-Glo ATP luminescence, 72 h | 400,000 tested, 1.4% active | AID 1347075 | Potency, µM (series often up to 46.1 µM), most hits filed as cytotoxic; note: % is set by controls: 0 for no effect and ±100 for the full control effect; nearly all actives have a fitted effect of over 60% in size
#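 Parental KB-3-1 adenocarcinoma cells in phenol-red-free DMEM with 10% FBS were pin-treated with compounds at several concentrations, incubated 72 h at 37 °C, and viability read by CellTiter-Glo luminescence; concentration-effect curves were fitted after normalization.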
# ATXN viability: reduces viability in counter-screen for ATXN expression inhibitors | S2 cells (HEK-293 line with an ATXN2-luciferase reporter) viability, CellTiter-Fluor protease fluorescence, 24 h | 400,000 tested, 0.49% active | Potency, µM (highest dose often 56.7 µM), hits mostly cytotoxic; note: nearly all actives have a fitted effect of over 40% in size
# KB-V1 cytotox: kills drug-selected multidrug resistant KB-V1 cells; KB-V1 MDR cells viability, CellTiter-Glo, 72 h; Potency, µM (titrated, usually from 46.1 µM), most hits filed as cytotoxic; 400,000 tested, 3.4% active; AID 1347076; note: % is set by controls: 0 for no effect and ±100 for the full control effect; nearly all actives have a fitted effect of over 60% in size
#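 KB-V1 MDR subline cells in DMEM (phenol-red free, 10% FBS) exposed to compounds in qHTS concentration series for 72 h at 37 degrees C. Viability read by CellTiter-Glo luminescence; concentration-effect curves fitted after normalization and correction.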
# ATXN2 expr inh: reduces ATXN2 reporter expression in HEK-293 cells; Potency, µM (series often up to 57 µM), without a hit: at the highest dose activity change, negative = inhibition, usual class: inhibitors; HEK-293 ATXN2-luciferase reporter, luminescence, 24 h; 360,000 tested, 0.72% active; note: % is set by controls: 0 for no effect and ±100 for the full control effect; nearly all actives have a fitted effect of over 55% in size
#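 qHTS (up to 57 uM final) was run with 24 h compound exposure of reporter cells at 37 °C. Each well was multiplexed: SteadyGlo luminescence measured ATXN2-luciferase expression after a fluorogenic Gly-Phe-AFC viability readout (25 uM final).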
# TGFb SMAD3 inh: TGF-b pathway inhibition; HepG2 CAGA-GFP TGF-b/SMAD3 reporter, GFP fluorescence, 18 h; TGF-beta stimulated, 500 pg/mL final; Potency, µM (series often up to 46.1 µM), for the others: at the top dose activity, negative = inhibition, hits mostly inhibitors; 410,000 tested, 1.2% active; note: % is set by controls: 0 for no effect and ±100 for the full control effect; nearly all actives have a fitted effect of over 65% in size
#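 Smad-responsive CAGA-GFP expression was quantified in HEPG2 cells exposed to compounds and 500 pg/mL final TGF-beta for 18 h at 37 degrees C; unstimulated wells defined full inhibition.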
# HepG2 tox: kills HepG2 cells in TGF-b inhibitor counter-screen. HepG2 CAGA-GFP viability, ATP luminescence, 18 h. Potency, µM (series often up to 46.1 µM), for inactives: at the top dose activity change, negative = cytotoxicity, actives largely listed as cytotoxic. 410,000 tested, 0.76% active. AID 588856
#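 HepG2 CAGA-GFP cells (1000/well, DMEM with 1% FBS) received compound, then TGF-beta at 500 pg/mL final, and were incubated 18 hours at 37 degrees C. Viability was read by CellTiter-Glo luminescence. Media-only wells were set as complete cell-killing and DMSO as no toxicity.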
# Active calls of the source: *; i = inactive; ? = inconclusive; . = no result shown; ! = not active in a repeat; [ ] = remark or other dose. Calls come from the whole dose curve; as a rule, active = well fitted curve in the direction sought with a large enough effect; inconclusive = small, poorly fitted or top-dose-only effect, or another doubt; inactive = no such curve, though single readings can be large; an effect the other way counts as inactive or inconclusive. Potency is the fitted concentration of half-maximal effect.
SMILES,KB-3-1 cytotox,ATXN viability,KB-V1 cytotox,ATXN2 expr inh,TGFb SMAD3 inh,HepG2 tox
O=C(NC(c1ccco1)c1cc(Cl)c2cccnc2c1O)c1ccc(Cl)cc1 (stereo not given),i,.,i,.,.,.
O=C(Nc1nnc(CC2=CCCCC2)s1)Nc1ccccc1F,i,i,i,13%,-18%,-63%
CCN(CCCNC(=O)c1cc2cc3ccc(OC)cc3nc2s1)c1ccccc1,.,.,.,.,0%,-20%
COc1cc(Cl)c(NS(=O)(=O)c2ccc(-c3coc(C)n3)cc2)c(OC)c1,?,i,i,-1%,-16%,-22%
C/C(=N/NC(=O)c1ccc(C)nc1)c1ccc2c(c1)CCCC2,?,i,10µM*,-8%[11.3 µM],-4%,9%
COCCNC(=O)c1cc(-c2ccccc2OC)on1,9.2µM*,i,?,32%,-6%,-16%
COc1ccccc1NC(=O)N1CCN(c2ccc3nnc(-c4ccc(F)cc4)n3n2)CC1,i,.,?,18µM*!,?,-21%
COc1c(F)cccc1C1=CC(=O)C[C@H](c2ccc3c(c2)OCO3)C1,i,i,i,4%,-7%,-16%
CCOc1ccc(-n2ccnc2SCC(=O)N2CCCc3ccccc32)cc1,i,i,12µM*,-12%,-24%,4%
CC(Oc1ccccc1)C(=O)N[C@@H]1C(=O)N2C(C(=O)OCC3CCCCC3)C(C)(C)S[C@H]12 (stereo not given in full),i,.,?,.,?,-4%
Oc1ccc(NC(=S)N=Nc2c(O)[nH]c3ccc(Br)cc23)cc1,i,?,?,?,?,22µM*
CC(CNC(=O)c1ccc(CSc2nc3ccncc3n2Cc2cccc(F)c2)cc1)c1ccccc1 (stereo not given),i,?,i,-34%,10µM*,-20%
Cc1cc(NN)nc2ccc(Cl)cc12,?,i,13µM*,0%,-3%,-9%
Cc1oc(-c2ccccc2F)nc1CN1CCC(C(=O)NCCC2=CCCCC2)CC1,?,?,8.2µM*,-28%,-9%,-2%
CC(=O)c1ccc(N2CCN(c3ccc(NC(=O)c4ccc(F)cc4)cc3C(=O)O)CC2)cc1,i,i,i,8%,?,-54%
Cc1ccc(-c2nn3c(C)nnc3c3ccccc23)cc1S(=O)(=O)NCc1ccco1,i,?,15µM*,28%,12%,-33%
C=CCn1c(SCc2ccc(C#N)cc2)nnc1-c1cccc(OC)c1,i,i,i,-3%,-9%,-23%
CCC1CN(C(=O)N2CCC(C(=O)NCc3ccc(N(C)C)cc3)CC2)c2ccccc2O1 (stereo not given),.,.,.,.,-19%,7%
Cc1ccc(C)c(S(=O)(=O)C(C#N)c2nc3ccccc3nc2N2CCCC2)c1 (stereo not given),i,i,i,-3%,0%,5%
CCc1nc2c(sc3nc4c(cc32)COC(C)(C)C4)c(=O)n1Cc1ccco1,?,i,12µM*,7%,0%,-1%
CCCCOc1ccc(CNC(=S)N/N=C/c2ccc(OC)c(OC)c2)cc1,?,i,18µM*,1%,-26%,9%
c1ccc(CCNc2ncnc3scc(C4COc5ccccc5O4)c23)cc1 (stereo not given),?,i,13µM*,-27%,16µM*,-47%
COc1ccc(NC(=S)N=Nc2c(O)[nH]c3ccccc23)cc1,?,?,?,.,6.3µM*,-22%
CC(=O)c1ccc(-c2cccs2)s1,i,i,i,-1%[11.3 µM],10µM*,-37%
COc1ccc(C)cc1NC(=O)c1ccc(S(=O)(=O)N2CCOCC2)cc1,i,i,16µM*,-6%,-13%,-3%
COc1ccc(C(CNC(=O)c2ccc(C)c(S(=O)(=O)N3CCCCC3)c2)N2CCCC2)cc1 (stereo not given),i,i,i,9%,13%,4%
CC(Nc1ccc(-c2nc(-c3ccncc3)no2)cc1[N+](=O)[O-])c1ccccc1 (stereo not given),i,i,i,0%,0%,2%

# Screening data from PubChem BioAssay.
